# In PubChem BioAssay (EPA / NIEHS):
# Where “and” joins values, the source holds several entries; their conditions need not be identical. Equal entries are not always repeated. More than one record can exist for a structure, and the calls need not agree. Calls of active or inactive are those of the source. Rule for the calls: active = hit-call score of the fitted dose curve at least 0.9, where 1 is the maximum; inactive = score below 0.9.
# Read-out: Forkhead box O3 (FOXO3), FOXO3 (gene 2309)
# Test: LTEA_HepaRG_FOXO3: Life Technologies and Expression Analysis (LTEA) Assay for Forkhead box O3 (FOXO3) using HepaRG (AID 2283459)
# Conditions: mRNA level, 48 h; actives raise or lower the signal
# Method: LTEA_HepaRG is a cell based, multiplexed-readout assay that uses HepaRG, a human liver cell line, with measurements taken at 48 hours after chemical dosing on a 96-well plate.LTEA_HepaRG_FOXO3 is one of 102 assay component(s) measured in the LTEA HepaRG cell culture assay. It is a marker of Cell proliferation, survival, death.Data from the assay component LTEA_HepaRG_FOXO3 was analyzed into 1 endpoint. This assay endpoint, LTEA_HepaRG_FOXO3, was analyzed with bidirectional fitting relative to DMSO as the negative control and baseline of activity. Using a type of inducible reporter, measures of mRNA induction for gain or loss-of-signal activity can be used to understand regulation of transcription factor activity. To generalize the intended target to other relatable targets, this assay endpoint is annotated to the dna binding intended target family, where the subfamily is forkhead box protein.
# A total of 1060 chemcials from the ToxCast library were tested in eight-point concentration-response experiments. Cell culture and cytotoxicity assays were conducted at Thermo Fisher Scientific's Custom Services facility (Madison, WI). A single lot of human HepaRG cells (Thermo Fisher Scientific, Frederick, MD) was used for the cell culture experiments. 96-well format collagen type I coated plates of human HepaRG cells were prepared using established methods. Briefly, cryopreserved HepaRG cells were thawed, plated at a density of approximately 100,000 cells/well in HepaRG Thaw, Plate, and General Purpose media (HPRG770, Thermo Fisher Scientific), and incubated for 48 hours. 0.5% DMSO was selected as vehicle control to balance the requisite need of DMSO in HepaRG cultures to maintain differentiation (for example, baseline metabolism, proportions of hepatocytes vs. cholangiocytes), while enabling further hepatic receptor pathway activation (for example, PXR and CAR) in response to chemical exposure. 48 hours after plating, the culture medium was replaced with HepaRG Serum-Free Incudtion Media. Cells were exposed to each test chemical in duplicate and maintained in CO2 incubators for another 48 hours. Chemical plates were thawed to room temperature and 200x concentrations of treatment groups were prepared. 8-point conentration-reponse curves were made with the highest exposure at 100 uM, followed by half-log dilutions, all in 0.5% DMSO. Each test plate contained variouse controls, induction positive controls (1mM phenobarbital), cytotoxicity positive controls ([…] aflatoxin B1), vehicle controls (0.5% DMSO), and total lysis controls (0.5% DMSO). Cell morphology images were taken using an Essen IncuCyte FLR automated microscope, with six 96-well plates imaged in about 24 minutes. Images were captured and exported and JPEG files. Spent culture media was transfered to black-well plates for the LDH assay, and remaining media was sorted at -80 C for later use. Cells were treated with RLT buffer and frozen until shipped for gene expression analysis. Total RNA was isolated from the cell suspension in 75 uL of Buffer RLT (Qiagen, Germantown, MD 20874) by Quintiles/Expression Analysis (Durham, NC) using a custom isolation procedure. Total RNA from each plate well was transferred to a preamplification plate. Fluidigm's 96.96 Dynamic ArrayTM (Fluidigm, Amsterdam, the Netherlands) technology was used for gene expression analyses by quantitative reverse transcription polymerase chain reaction (qRT-PCR, performed by Quintiles/Expression Analysis, Durham, NC)89. Standard TaqManTM Assays (Applied Biosystems/ThermoFisher Scientific, Foster City, CA) were used to assess the expression of 93 genes selected based on their selectivity and sensitivity to important hepatic receptors known to be modulated by environmental chemicals; importance in human hepatocyte functionality; and hepatotoxicity. […]
Structure (SMILES),outcome,AC50
CN1CSC(=S)N(C)C1,inactive,–
CC(C)(C)C(O)/C(=C\c1ccc(Cl)cc1Cl)n1cncn1 (stereo not given),–,82.3 µM (active)
CCc1ccc(C(=O)NN(C(=O)c2cc(C)cc(C)c2)C(C)(C)C)cc1,inactive,–
OCCOc1ccccc1,inactive,–
COc1nn(CSP(=S)(OC)OC)c(=O)s1,inactive,–
CC1(C)C(C=C(Cl)Cl)C1C(=O)OC(C#N)c1ccc(F)c(Oc2ccccc2)c1 (stereo not given),inactive,–
ClC1C(Cl)C(Cl)C(Cl)C(Cl)C1Cl (stereo not given),inactive,–
Clc1ccccc1-c1nnc(-c2ccccc2Cl)nn1,inactive,–
COP(=S)(OC)Oc1ccc(SC)c(C)c1,inactive,–
O=C(NC(=O)c1c(F)cccc1F)Nc1ccc(OC(F)(F)C(F)OC(F)(F)F)c(Cl)c1 (stereo not given),inactive,–
CCN(CC)C(=O)SCc1ccc(Cl)cc1,inactive,–
O=C(O)CCCOc1ccc(Cl)cc1Cl,inactive,–
C#CCN1C(=O)COc2cc(F)c(N3C(=O)C4=C(CCCC4)C3=O)cc21,inactive,–
COP(=S)(OC)Oc1ccc([N+](=O)[O-])cc1,inactive,–
CNC(=O)Oc1cccc(N=CN(C)C)c1,inactive,–
C[C@H]1[C@H](c2ccc(Cl)cc2)SC(=O)N1C(=O)NC1CCCCC1,inactive,–
COP(=O)(OC)OC=C(Cl)Cl,inactive,–
O=[N+]([O-])c1c(Cl)c(Cl)c(Cl)c(Cl)c1Cl,inactive,–
Oc1cc(Cl)ccc1Oc1ccc(Cl)cc1Cl,inactive,0.067 µM (active)

Structure (SMILES),outcome,AC50
N#CN,inactive,–
Cc1[nH]c(=O)n(C(C)(C)C)c(=O)c1Cl,–,50 µM (active)
CCOC1Oc2ccc(OS(C)(=O)=O)cc2C1(C)C (stereo not given),inactive,–
Oc1ccc(Cl)cc1Cc1ccccc1,inactive,91.5 µM (active) and 87.9 µM (active)
CCC(C)(C)C(=O)OC1=C(c2ccc(Cl)cc2Cl)C(=O)OC12CCCCC2,inactive,–
CNC(=O)CSP(=S)(OC)OC,inactive,–
CCC(C)(NC(=O)c1cc(Cl)c(C)c(Cl)c1)C(=O)CCl (stereo not given),inactive,–
CCCN(CCOc1c(Cl)cc(Cl)cc1Cl)C(=O)n1ccnc1,inactive,–
O=C(O)COc1ccc(Cl)cc1Cl,inactive,–
O=[N+]([O-])/N=C1\NCCN1Cc1ccc(Cl)nc1,–,26.9 µM (active)
CC(C)OC(=O)Nc1cccc(Cl)c1,inactive,–
CCCN(CCC)c1c([N+](=O)[O-])cc(C(F)(F)F)cc1[N+](=O)[O-],inactive,–
CCC(C)Nc1c([N+](=O)[O-])cc(C(C)(C)C)cc1[N+](=O)[O-] (stereo not given),inactive,–
O=C1c2ccccc2C(=O)N1SC(Cl)(Cl)Cl,inactive,–
O=C(Nc1ccccc1)Nc1cnns1,inactive,–
CC(C)N(C(=O)COc1nnc(C(F)(F)F)s1)c1ccc(F)cc1,inactive,–
O=C(O)C(F)(F)C(F)(F)C(F)(F)C(F)(F)C(F)(F)C(F)(F)C(F)(F)F,inactive,–
CC[C@H](C)[C@H]1O[C@]2(C=C[C@@H]1C)C[C@@H]1C[C@@H](C/C=C(\C)[C@@H](O[C@H]3C[C@H](OC)[C@@H](O[C@H]4C[C@H](OC)[C@@H](O)[C@H](C)O4)[C@H](C)O3)[C@@H](C)/C=C/C=C3\CO[C@@H]4[C@H](O)C(C)=C[C@@H](C(=O)O1)[C@]34O)O2 (tested in a mixture with another compound),inactive,–
O=S1OCC2C(CO1)C1(Cl)C(Cl)=C(Cl)C2(Cl)C1(Cl)Cl (stereo not given),inactive,–
